Measured values reported in PubChem BioAssay AID504834 (National Center for Advancing Translational Sciences (NCATS), 2011).
Out of some 320,000 compounds screened, about 22,000 (6.9%) were called active. About 27% were inconclusive and are not listed. The call rests on the fitted dose curve; in most records, active means well fitted inhibition curve with a large enough effect; inconclusive means small, poorly fitted or top-dose-only effect, or another doubt; inactive means no such curve, though single readings can be large or run the other way. This excerpt belongs to a sample that is enriched for actives.

Assay: Primary qHTS for delayed death inhibitors of the malarial parasite plastid, 96 hour incubation
Conditions: P. falciparum luciferase reporter growth; series mostly up to 28.7 µM; activity change, negative = inhibition: at the top concentration
In short: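 Delayed-death screen, second-generation endpoint: infected erythrocytes, 2% hematocrit, 0.05% parasitemia final; 96 hours at 37 C, 5% CO2; luciferase detection reagent; luminescence decrease equals reduced growth.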
On the % scale 0 is the no-effect control and ±100 the full control effect; potency means the concentration at half of the fitted maximal effect.

Row | SMILES | activity change, negative = inhibition | Potency
1 | O=C(NCCCN1CCOCC1)c1ccc2c(c1)N(Cc1cccc(F)c1)C(=O)c1ccccc1S2 | 16.5% (inactive) | 
2 | COc1cccc(CN2CCCC(C(=O)c3ccccc3SC)C2)c1O (configuration not stated) |  | 1.65 µM (active)
3 | CCOC(=O)c1[nH]c2ccc(OC)cc2c1NC(=O)CCN1CCN(Cc2ccccc2)CC1 | 74.3% (inactive) | 
4 | O=c1c(-c2cccc(Cl)c2)c[nH]n1-c1ccccc1 |  | 7.38 µM (active)
5 | NC(=O)C1CCN(C(=O)/C(=C/c2ccco2)NC(=O)c2ccccc2)CC1 | -2.21% (inactive) | 
6 | CCOC(=O)c1c(C)n(C)c2ccc(OC)c(NS(=O)(=O)CC)c12 | -42.6% (inactive) | 
7 | C=CCn1c(CCc2ccc(OC(C)C)cc2)n[nH]c1=S | -16.8% (inactive) | 
8 | CC(=O)Oc1ccc(-c2cccc(C(=O)N3CCCCC3)c2)cc1 | -15.3% (inactive) | 
9 | COc1ccc(NC(=O)CCCN2C(=O)C(c3ccccc3)Oc3cccnc32)cc1 (configuration not stated) | 100% (inactive) | 
10 | CC(=O)c1sc(N)nc1C | 60.6% (inactive) | 
11 | Cc1nn(CC(=O)Nc2ccc(F)cc2)c(=O)c2ccccc12 | 19.5% (inactive) | 
12 | Cc1cc2nc3n(c2cc1C)CC1CC(C(=O)NCCC(C)C)N(C)C31 (configuration not stated) | -1.98% (inactive) | 
13 | CCOC(=O)c1c(S(=O)(=O)NCC(=O)Nc2ccc(C)cc2)c(C)n(C)c1C | -14.5% (inactive) | 
14 | Cn1cnc([N+](=O)[O-])c1Nc1ccccc1O | 62.5% (inactive) | 
15 | COc1ccc(C(=O)NC(=S)NC2CCCCC2)cc1 | -0.349% (inactive) | 
16 | Nc1nonc1-n1nnc(C(=O)N/N=C/C2CCCCC2)c1-c1ccccc1 | 12% (inactive) | 
17 | Cc1nnsc1C(=O)NCc1c(F)cccc1Cl | 6.81% (inactive) | 
18 | O=C(NN1C(=O)C2C3C=CC(O3)C2C1=O)c1ccccc1 (configuration not stated) |  | 11.7 µM (active)
19 | CCOc1ccc(N2C(=O)CSC2=NC#N)cc1 | -2.8% (inactive) | 
20 | CCOC(=O)COc1nc(C)cc(C(F)(F)F)c1C#N | 10.9% (inactive) | 
21 | CCCCSc1nnc2c(n1)OC=Nc1ccccc1-2 | 23.8% (inactive) | 
22 | O=[N+]([O-])c1cc([N+](=O)[O-])c(Oc2cc(F)cc(F)c2F)cc1NN1CCCCC1 | 38.5% (inactive) | 
23 | Cc1cc(C(C)(C)C)cc(S(=O)(=O)Nc2ccc(C(=O)O)cc2)c1C | 23.8% (inactive) | 
24 | Cc1noc(C)c1C(=O)N1CCOCC1 | 42.2% (inactive) | 
25 | COc1ccc(NS(=O)(=O)c2cccc3nsnc23)cc1Cl | -14.6% (inactive) | 
26 | O=C1CCCN1CCCNC(=S)Nc1ccc(F)c(Cl)c1 | 4.63% (inactive) | 

Row | SMILES | activity change, negative = inhibition | Potency
27 | COc1ccc2nc(/N=C(\N)NC(=O)Nc3ccccc3)nc(C)c2c1 | -14% (inactive) | 
28 | Cc1ccc(C)c(S(=O)(=O)Nc2cccc(-n3cnnn3)c2)c1 | 1.62% (inactive) | 
29 | O=C(CCNS(=O)(=O)c1ccccc1)NCCCc1ccccc1 | 20.3% (inactive) | 
30 | CCOC(=O)c1cccnc1NC(=O)c1ccncc1 | 18.8% (inactive) | 
31 | COc1ccc(-n2cnnc2SCC(=O)Nc2cccc(S(N)(=O)=O)c2)cc1 | -2.69% (inactive) | 
32 | CCOc1ccc(OCC)c(NC(=O)C2CCN(S(=O)(=O)c3c(C)noc3C)CC2)c1 | -12.7% (inactive) | 
33 | CC(=O)N1c2ccc(S(=O)(=O)N(C)CC(=O)N(C)Cc3ccccc3)cc2CC1C (configuration not stated) | 33% (inactive) | 
34 | O=C(NCCN1CCOCC1)Nc1cccc(Cl)c1 | 105% (inactive) | 
35 | Cc1ccc(-n2ncc3c(=O)n(-c4ccc(C)c(C)c4)c(-c4ccco4)nc32)cc1 |  | 9.28 µM (active)
36 | CCN(CC)CCNC(=O)c1ccc(NC(=O)c2cc(-c3ccncc3)nc3ccccc23)cc1 |  | 8.28 µM (active)
37 | CCOC(=O)C1CCN(C(=O)C2CCN(S(=O)(=O)c3c(C)noc3C)CC2)CC1 |  | 4.15 µM (active)
38 | O=C(NCCCN1CCCCC1)C1CC(=O)N(CCc2ccccc2)C1 (configuration not stated) | 0.338% (inactive) | 
39 | NNC(=O)CNC(c1ccccc1)c1cc(Cl)ccc1NC(=O)c1ccccc1 (configuration not stated) | 244% (inactive) | 
40 | C#CC(C)(C)NC(=O)c1cnc(-c2ccccc2)nc1-c1ccccc1 | -11.7% (inactive) | 
41 | Cc1nn(CC(=O)N2CCCCC2)c(=O)c2nn(-c3ccccc3)c(C)c12 | -25.7% (inactive) | 
42 | Cc1ccc(CSc2nsc(C)c2C#N)cc1 | 15.2% (inactive) | 
43 | CCOC(=O)c1c(C)[nH]c(C(=O)NCc2ccccc2OC)c1C | 55.2% (inactive) | 
44 | Cc1ccc(-n2c(SCC(=O)NCc3ccc4c(c3)OCO4)nnc2-c2cccnc2)c(C)c1 |  | 9.28 µM (active)
45 | CCOc1ccc(NC(=O)CSc2nncn2C)cc1 | 30.9% (inactive) | 
46 | COc1ccccc1C(=O)NCCC(=O)NN1C(=O)NC2(CCCCC2)C1=O | 0.363% (inactive) | 
47 | CCCCN(CC(=O)Nc1cccc(S(=O)(=O)N2CCCC2)c1)Cc1nc2ccccc2c(=O)[nH]1 |  | 5.86 µM (active)
48 | CC(=O)c1ccc(S(=O)(=O)NC2CC(=O)N(c3ccc4c(c3)OCCO4)C2)cc1 (configuration not stated) | -18.6% (inactive) | 
49 | O=C(c1c(F)cccc1F)N1CCN(S(=O)(=O)c2ccc3c(c2)OCCO3)CC1 | -5.48% (inactive) | 
50 | O=C(CSc1nc(Nc2ccccc2)nc(N2CCOCC2)n1)Nc1cc(Cl)ccc1O |  | 5.22 µM (active)
51 | Cc1ccc(N2CC(C(=O)NCCS(=O)(=O)N3CCN(c4ccccc4)CC3)CC2=O)cc1 (configuration not stated) | 155% (inactive) | 
52 | Cc1ccc(C(=O)Oc2ccc(C(=S)N3CCOCC3)cc2)cc1 | -3.89% (inactive) | 

Row | SMILES | activity change, negative = inhibition | Potency
53 | Cc1ccc(C(=O)CN2C(=O)NC3(CCc4ccccc43)C2=O)c(C)c1 (configuration not stated) | 3.08% (inactive) | 
54 | CC(OC(=O)CCCc1c[nH]c2ccccc12)C(=O)Nc1ccc(S(N)(=O)=O)cc1 (configuration not stated) | 18.9% (inactive) | 
55 | CCCN(c1ccc(C)cc1)c1nc(=O)c2cccnc2s1 |  | 6.57 µM (active)
56 | Cc1c(C)c(C)c(S(=O)(=O)NCCc2ccccn2)c(C)c1C | 4.22% (inactive) | 
57 | COc1ccc(CNc2nnnn2C)cc1 | -14.9% (inactive) | 
58 | Cc1ccc(-n2cc(CN(C)Cc3nccn3C)c(-c3cccc(C)c3)n2)cc1 |  | 3.7 µM (active)
59 | CCCn1c(N)c(C(=O)CSc2nc3ccccc3c(=O)n2-c2ccc(OC)cc2)c(=O)[nH]c1=O | 76.7% (inactive) | 
60 | Brc1ccccc1/C=N/Nc1nc2ccccc2o1 | 136% (inactive) | 
61 | CCOC(=O)COc1ccc([N+](=O)[O-])cc1 |  | 0.415 µM (active)
62 | Cc1ccc(S(=O)(=O)CC(=O)NC(C)c2ccccc2)cc1 (configuration not stated) | -14% (inactive) | 
63 | COc1ccc(CCNC(=O)CSc2nc(-c3ccc(OC)c(OC)c3)ccc2C#N)cc1 |  | 10.4 µM (active)
64 | COc1ccc(-c2nc(CS(=O)(=O)CC(=O)NCc3cccc(Br)c3)c(C)o2)cc1 | 0.16% (inactive) | 
65 | Cc1ccc(NC(=O)Cn2nnc(C(=O)NCc3ccco3)c2N)c(C)c1 | -25.7% (inactive) | 
66 | O=C(N/N=C/c1c[nH]c2ccccc12)c1cc2ccccc2o1 | -4.84% (inactive) | 
67 | COc1ccc(NC(=O)CN(C)C(=O)Cc2coc3cc(C)c(C)cc23)cc1 | -1.57% (inactive) | 
68 | O=C1CN(C(=O)c2cc(F)cc(F)c2)c2ccccc2N1 | 21.9% (inactive) | 
69 | COC(=O)C1=C(c2ccc(C(C)=O)cc2)C[C@@H]2CC[C@H]1N2C(=O)NCCNC(C)=O | 36% (inactive) | 
70 | COC(=O)c1[nH]c2ccccc2c1NC(=O)CN1CCCc2ccccc21 |  | 3.29 µM (active)
71 | COc1cccc(CNC(=O)COC(=O)CN2C(=O)NC3(CCCCC3C)C2=O)c1 (configuration not stated) | 5.85% (inactive) | 
72 | O=C(c1cc(-c2ccc(Cl)cc2)on1)N1CCN(c2ccccc2)CC1 | 66.5% (inactive) | 
73 | O=C(CNC(=O)c1ccccc1Br)NNC(=O)c1cccs1 | 11.1% (inactive) | 
74 | CC(C)c1c(C(=O)N/N=C/c2ccc(-c3ccccc3)cc2)nnn1-c1nonc1N | -22.8% (inactive) | 
75 | O=C(NCc1ccco1)c1cc(-c2cccnc2)nc2ccc(Cl)cc12 | 17.9% (inactive) | 
76 | O=C1Nc2ccccc2/C1=C/c1ccnc2ccccc12 | 0.418% (inactive) | 
77 | Cc1cc(C)n(S(=O)(=O)c2cccc([N+](=O)[O-])c2)n1 | -17.8% (inactive) | 
78 | C=Cc1ccc(C(=O)N2CCCC(CCC(=O)N3CCN(c4ccccn4)CC3)C2)cc1 (configuration not stated) | 37.2% (inactive) | 

Row | SMILES | activity change, negative = inhibition | Potency
79 | O=C(NCc1cccnc1)c1nc(-c2cccs2)no1 | 112% [at 5.75 µM] (inactive) | 
80 | CC(=O)NC(=O)c1ccccc1O |  | 5.36 µM (active)
81 | CC1(C)CC(=O)C=C(c2ccc3ncccc3c2)C1 | -12.4% (inactive) | 
82 | O=C1CCCN1CCCNc1ncnc2c1[nH]c1ccccc12 | 13.3% (inactive) | 
83 | COCCNC(=O)C1CCN(C(=O)C2CC(=O)N(c3ccc(C)cc3)C2)CC1 (configuration not stated) | -12% (inactive) | 
84 | O=S(=O)(NC1CCCCC1N1CCC(O)CC1)c1ccc(Cl)cc1 (configuration not stated) | 23.1% (inactive) | 
85 | CCOCC(=O)Nc1cc(OC)c(Cl)cc1OC | 21.5% (inactive) | 
86 | Cc1nc(Cl)cc(N/N=C/c2ccccc2)n1 | 36% (inactive) | 
87 | CCOC(=O)c1sc(NC(=O)c2ccncc2)nc1C |  | 9.28 µM (active)
88 | COc1ccccc1N(CC(=O)Nc1ccccc1C(=O)N1CCCC1)S(C)(=O)=O |  | 9.28 µM (active)
89 | COc1ccccc1C(=O)NN1C(=O)C2C3C=CC(O3)C2C1=O (configuration not stated) | 12.9% (inactive) | 
90 | NS(=O)(=O)c1ccccc1NC(=O)c1c(O)c2ccccc2[nH]c1=O | -8.08% (inactive) | 
91 | COc1ccc(CCNC(=O)CSc2nc(C)nc3c2oc2ccccc23)cc1OC |  | 5.86 µM (active)
92 | CCc1ccc(C(=O)NN=C2CCCCCC2)s1 | -9.21% (inactive) | 
93 | C=Cn1cc[n+](CC(=O)c2ccc(OC)c(OC)c2)c1 | -6.61% (inactive) | 
94 | COc1ccc(C)cc1NC(=O)NCc1ccccn1 | 14.6% [at 5.75 µM] (inactive) | 
95 | O=C(C1CCN(C2CCN(Cc3ccc4cc(F)ccc4n3)CC2)CC1)N1CCCC1 | 16% (inactive) | 
96 | c1ccc(C2CNCc3c2ccc2ccccc32)cc1 (configuration not stated) |  | 9.28 µM (active)
97 | CCOC(=O)c1nnn2c3ccccc3c(=O)n(C)c12 | 0% (inactive) | 
98 | CCc1nc(SCC(=O)NNC(=O)c2ccc(C)cc2)c2ccccc2n1 | 16.4% (inactive) | 
99 | CS(=O)(=O)NCc1ccc(C(=O)NCc2ccccc2)cc1 | 1.67% (inactive) | 
100 | O=C(Nc1ccc(F)cc1)C1CCN(C(=O)c2ccc([N+](=O)[O-])cc2)CC1 | 31.7% [at 5.75 µM] (inactive) | 
101 | Cn1c(=O)cc(SCC(=O)N2CCCC2)c2cc(Cl)ccc21 | 2.24% (inactive) | 
102 | Cc1cccc(-c2nc3ccc(C(=O)NCCN4CCN(C)CC4)cc3nc2-c2cccc(C)c2)c1 |  | 11.7 µM (active)
